From PubChem BioAssay (Tox21)
Values joined by “and” are separate entries in the source; they are usually repeats but may differ in a detail not shown here. Equal values may be shown once. Records with an inconclusive call do not appear. A call without a number means that no potency is given here. Active and inactive are the calls of the source. Calls follow the shape of the dose curve; as a rule, active = well fitted curve in the direction sought with a large enough effect in the repeat runs; inconclusive = weak or mixed curves; inactive = no such curve, though single readings can be large; an effect the other way counts as inactive or inconclusive.

tested on: not listed separately; test: qHTS assay to identify small molecule antagonists of the constitutive androstane receptor (CAR) signaling pathway - cell viability counter screen (AID 1224837); settings: HepG2-CYP2B6-hCAR viability, CellTiter-Fluor, 23 h, co-treated with 50 nM CITCO; series mostly up to 92.4 µM; also: nearly all actives have a fitted effect of over 45% in size
How it was run: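 Multiplexed cytotoxicity read-out for the CAR antagonist screen: double-stable HepG2-CYP2B6-hCAR cells co-treated with 50 nM CITCO (final) and compound over 15 concentrations, incubated 23 hr, then assessed by CellTiter-Fluor fluorescence.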

Structure (SMILES) | Potency
CC(N)CN (stereo not drawn) | inactive
COC(=O)[C@@H]1CC2=CC(=O)CC[C@]2(C)[C@@]23O[C@@H]2C[C@@]2(C)[C@@H](CC[C@@]24CCC(=O)O4)[C@H]13 | inactive
CCCCN(CCCC)CCCOC(=O)c1ccc(N)cc1 | inactive
C=CC(C)(O)CCCC(C)CCCC(C)CCCC(C)C (stereo not drawn) | inactive
CCN(Cc1cccc(S(=O)(=O)O)c1)c1ccc(C(=C2C=CC(=[N+](CC)Cc3cccc(S(=O)(=O)[O-])c3)C=C2)c2ccccc2)cc1 | inactive
COCc1c(C(C)C)nc(C(C)C)c(/C=C/[C@@H](O)C[C@@H](O)CC(=O)O)c1-c1ccc(F)cc1 | inactive
CCCCCCOC(=O)CCCCCCCC(=O)OCCCCCC | inactive
NC(=O)Nc1ccc(Cl)c(Cl)c1 | inactive

biological target: Nuclear receptor subfamily 1 group I member 3 (Homo sapiens) (UniProt Q14994); test: qHTS assay to identify small molecule antagonists of the constitutive androstane receptor (CAR) signaling pathway (AID 1224838); settings: HepG2-CYP2B6-hCAR luciferase, CITCO-stimulated, 24 h; series mostly up to 92.4 µM; also: nearly all actives have a fitted effect of over 40% in size; also: potency is read from the fitted curve at half-maximal effect
How it was run: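 Compounds were titrated across 15 concentrations onto HepG2 cells double-stably expressing hCAR and a CYP2B6-2.2kb reporter, together with 50 nM CITCO (final). After 24 h at 37 C, luciferase activity was measured by luminescence.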

Sequence of Nuclear receptor subfamily 1 group I member 3 (Homo sapiens) (Q14994 whole entry, looked up): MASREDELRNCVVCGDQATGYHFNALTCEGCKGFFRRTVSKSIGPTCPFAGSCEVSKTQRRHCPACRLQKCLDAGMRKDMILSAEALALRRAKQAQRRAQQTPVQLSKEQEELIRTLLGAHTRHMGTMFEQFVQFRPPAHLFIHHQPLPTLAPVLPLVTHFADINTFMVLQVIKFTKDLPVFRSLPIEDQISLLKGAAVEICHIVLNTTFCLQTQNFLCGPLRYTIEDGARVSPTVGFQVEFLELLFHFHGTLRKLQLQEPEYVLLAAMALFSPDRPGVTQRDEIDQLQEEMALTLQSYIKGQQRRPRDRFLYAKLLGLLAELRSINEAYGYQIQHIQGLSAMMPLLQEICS

Structure (SMILES) | Potency | activity, negative = inhibition
CCC(=O)OC/C=C/c1ccccc1 | inactive | 
O=C(CS)OCCOC(=O)CS | inactive | 
CN1CCN(c2c(F)cc3c(=O)c(C(=O)O)cn4c3c2OCN4C)CC1 |  | 0.0919% [at 19 µM] (inactive)
Cc1cc(O)c(C(C)C)cc1Cl | inactive | 
O=C(C(=O)c1ccccc1)c1ccccc1 | inactive | 
O=C(CCCCCCC(=O)Nc1ccccc1)NO | 3.76 µM (active) | 
CCOC(=O)c1ccccc1OC | inactive | 
CCCCC(=O)O[C@]1(C(=O)CO)CC[C@H]2[C@@H]3CCC4=CC(=O)CC[C@]4(C)[C@H]3[C@@H](O)C[C@@]21C | inactive | 
O=C(O)c1ccccc1NCCc1ccccc1 | inactive | 
CCOC(=N)CC(=O)OCC | inactive | 
COc1cc2[nH]c(=O)[nH]c(=O)c2cc1OC | inactive | 
CC[C@@H]([C@H](C)O)n1ncn(-c2ccc(N3CCN(c4ccc(OC[C@@H]5CO[C@@](Cn6cncn6)(c6ccc(F)cc6F)C5)cc4)CC3)cc2)c1=O | inactive | 
CCC(C)(C)C1CCC(O)CC1 (stereo not drawn) | inactive | 
Cc1nc2ccccn2c(=O)c1CCN1CCC(C(=O)c2ccc(F)cc2)CC1 | inactive | 
O=C(O)c1cccc(O)c1 | inactive | 
O=C1OCCN1/N=C/c1ccc([N+](=O)[O-])o1 | inactive | 
CC(C)C(OC(=O)c1ccccc1)C(C)(C)COC(=O)c1ccccc1 (stereo not drawn) | inactive | 
CC(C)C(=O)O | inactive | 
C[C@@H]1C[C@H]2[C@@H]3CCC4=CC(=O)C=C[C@]4(C)[C@@]3(F)[C@@H](O)C[C@]2(C)[C@H]1C(=O)CO | inactive | 
CC1(C)C2=CCCC(C)(C)[C@]23CC[C@H]1C3 | inactive | 
CCCCC/C(=C\c1ccccc1)CO | inactive | 
Cc1cc(C(=C2C=CC(=Nc3ccc(S(=O)(=O)O)cc3S(=O)(=O)O)C=C2)c2ccc(Nc3ccc(S(=O)(=O)O)cc3)cc2)ccc1N | inactive | 
COc1cc2c(N3CCN(C(=O)Nc4ccc(OC(C)C)cc4)CC3)ncnc2cc1OCCCN1CCCCC1 | 15 µM (active) | 
COC(=O)[C@@H]1CC2=CC(=O)CC[C@]2(C)[C@@]23O[C@@H]2C[C@@]2(C)[C@@H](CC[C@@]24CCC(=O)O4)[C@H]13 | inactive | 
CCCCN(CCCC)CCCOC(=O)c1ccc(N)cc1 | inactive | 
C=CC(C)(O)CCCC(C)CCCC(C)CCCC(C)C (stereo not drawn) | inactive | 
CCN(Cc1cccc(S(=O)(=O)O)c1)c1ccc(C(=C2C=CC(=[N+](CC)Cc3cccc(S(=O)(=O)[O-])c3)C=C2)c2ccccc2)cc1 | inactive | 
COCc1c(C(C)C)nc(C(C)C)c(/C=C/[C@@H](O)C[C@@H](O)CC(=O)O)c1-c1ccc(F)cc1 | 4.73 µM (active) and 6.05 µM (active) | 
CCCCCCOC(=O)CCCCCCCC(=O)OCCCCCC | inactive | 
NC(=O)Nc1ccc(Cl)c(Cl)c1 | inactive | 
